Data reported in PubChem BioAssay (Tox21).
Records with an inconclusive call do not appear. Where a call stands in place of a potency, no number is given. Values without a mark were called inactive. Activity calls are given as the source filed them. The call rests on the fitted dose curve.

biological target: Acetylcholinesterase (Homo sapiens) (UniProt P22303); assay: Acetylcholinesterase (AChE) small molecule antagonists: colormetric cell-based qHTS assay (AID 1347395); conditions: SH-SY5Y cells AChE activity, colorimetric (Ellman); series mostly up to 115 µM; further: nearly all actives have a fitted effect of over 30% in size
Sequence (P22303 whole entry, looked up): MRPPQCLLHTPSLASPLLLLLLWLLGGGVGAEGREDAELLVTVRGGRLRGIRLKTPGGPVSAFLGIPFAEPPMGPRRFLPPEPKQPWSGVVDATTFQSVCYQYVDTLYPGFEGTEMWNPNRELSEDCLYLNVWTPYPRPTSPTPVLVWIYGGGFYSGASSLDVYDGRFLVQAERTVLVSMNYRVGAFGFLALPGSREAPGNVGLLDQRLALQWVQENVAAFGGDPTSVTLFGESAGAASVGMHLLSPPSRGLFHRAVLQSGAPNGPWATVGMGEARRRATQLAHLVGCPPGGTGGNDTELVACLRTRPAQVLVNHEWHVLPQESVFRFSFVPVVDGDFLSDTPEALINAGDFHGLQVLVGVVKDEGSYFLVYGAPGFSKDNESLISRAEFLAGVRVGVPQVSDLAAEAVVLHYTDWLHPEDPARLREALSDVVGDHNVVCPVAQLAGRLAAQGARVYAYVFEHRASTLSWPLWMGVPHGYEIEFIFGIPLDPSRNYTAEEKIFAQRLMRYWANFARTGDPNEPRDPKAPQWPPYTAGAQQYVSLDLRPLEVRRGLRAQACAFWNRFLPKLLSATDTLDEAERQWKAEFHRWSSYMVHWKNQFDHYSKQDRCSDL
Summary of the method: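 Homogeneous whole-cell format. SH-SY5Y cells seeded overnight, dosed with compound (30 min, 37 C, 5% CO2), then given DTNB/acetylthiocholine cocktail for 90 min at 37 C; colorimetric signal.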
Potency means the concentration at half of the fitted maximal effect.

| Structure (SMILES) | Potency | activity, negative = inhibition |
| --- | --- | --- |
| CC(=O)OC1CCC(C(C)(C)C)CC1 (stereo not given) | inactive |  |
| [O]=[Bi] |  | 1.07% [at 10.5 µM] |
| CC(N)=O | inactive |  |
| O=C(O)CCc1nc2ccccc2[nH]1 | inactive |  |
| NC(=O)c1ccccc1Cl | inactive |  |
| CCCCCCCC/C=C\CCCCCCCC(=O)O | inactive |  |
| O=Cc1ccccc1Cl | inactive |  |
| COc1c(Cl)ccc(Cl)c1C(=O)O | inactive |  |
| C1CCCC1 | inactive |  |
| Cc1cccc(NC(=S)N(C)C)c1 | inactive |  |
| O=C(O)c1ccc(C(=O)O)c(C(=O)O)c1 | inactive |  |
| Cc1cc(O)c(C(C)C)cc1Cl | inactive |  |
| Cc1oc(=O)oc1CN1CCN(c2cc3c(cc2F)c(=O)c(C(=O)O)c2n3C(C)S2)CC1 (stereo not given) | inactive |  |
| CC(COCC(C)OC(=O)c1ccccc1)OC(=O)c1ccccc1 (stereo not given) | inactive |  |
| O[Si](c1ccccc1)(c1ccccc1)c1ccccc1 | inactive |  |
| NCCCCCC(=O)O | inactive |  |
| Oc1ccccc1O | inactive |  |
| O=C1Nc2cc(Cl)ccc2Oc2ccccc21 | inactive |  |
| CN(C)c1ccc(C(c2ccccc2)c2ccc(N(C)C)cc2)cc1 | inactive |  |
| Cc1cc(O)c2c(c1)C(=O)c1cc(O)cc(O)c1C2=O | inactive |  |

| Structure (SMILES) | Potency | activity, negative = inhibition |
| --- | --- | --- |
| OC1CCCC1 | inactive |  |
| C=C(C)C(N)=O | inactive |  |
| CC(=O)Nc1ccc(CC(=O)O)cc1 | inactive |  |
| CC(=O)Nc1ccc(C(=O)O)cc1 | inactive |  |
| Cc1ccc(S(=O)(=O)O)cc1C | inactive |  |
| Cc1cc2nc3ccc(=[N+](C)C)cc-3sc2cc1N | 1.38 µM (active) |  |
| O=C(O)c1cccc(Cl)c1Cl | inactive |  |
| COCCOC(=O)C1=C(C)NC(C)=C(C(=O)OC(C)C)C1c1cccc([N+](=O)[O-])c1 (stereo not given) | inactive |  |
| O=[N+]([O-])c1ccc(CCO)cc1 | inactive |  |
| O=c1cc(-c2ccccc2)oc2cc(O)cc(O)c12 | inactive |  |
| COc1ccc(NC(C)=O)cc1 | inactive |  |
| CCCCCC(=O)OCC | inactive |  |
| CCCC(=O)c1ccccc1 | inactive |  |
| Nc1cc(-c2ccncc2)c[nH]c1=O | inactive |  |
| O=C(O)c1ccc(O)cc1 | inactive |  |
| CC(C)=CCCC(C)CCOC=O (stereo not given) | inactive |  |
| O=C1OC2(c3ccccc31)c1cc(Br)c(O)c(Br)c1Oc1c2cc(Br)c(O)c1Br | inactive |  |
| COc1ccc([C@@H]2CC(=O)c3c(O)cc(O[C@@H]4O[C@H](CO[C@@H]5O[C@@H](C)[C@H](O)[C@@H](O)[C@H]5O)[C@@H](O)[C@H](O)[C@H]4O)cc3O2)cc1OC | inactive |  |
| NNC(=O)CP(=O)(c1ccccc1)c1ccccc1 | inactive |  |
| CC(C)COC(=O)c1ccc(N)cc1 | inactive |  |
